ARNT-TACC3 inh: disruptors of human ARNT/TACC3 interaction; Q9Y6A5; 390,000 compounds, 0.66% hits; AlphaScreen His-ARNT PAS-B/GST-TACC3 binding, luminescence; TACC3 fragment carries E629A point mutation; inhibition, % at 9.99 µM;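 active means mean inhibition of replicates at least 50% and at least half of replicates each reaching 50%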;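 further: 0% = complete ARNT plus TACC3 wells and 100% = ARNT alone without TACC3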
ALR inh: human ALR oxidase inhibition via reduced H2O2; purified ALR, DTT oxidation, H2O2 HRP-luminol luminescence; inhibition, % (concentration not given with the values); P55789; 290,000 compounds, 3.8% hits; AID 485317;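 active means mean replicate inhibition above about 79%, with every replicate also reaching it, limit read from the data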
CendR NRP1 mod: NRP-1/CendR interaction modulation; O14786; FAM-RPARPAR peptide binding to NRP-1, fluorescence polarization; inhibition, % at 25 µM; 360,000 compounds, 0.85% hits;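 active means inhibition or corrected inhibition above about 18%, plus a signal ratio from 0.5 to 1.5, limit read from the data, passing the limit was not always enough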
PglD inh: inhibitors of Campylobacter jejuni PglD acetyltransferase. purified PglD enzyme, DTNB colorimetric CoA detection. inhibition, % at 12.5 µM. 360,000 compounds, 0.098% hits; in the data active means inhibition above about 16%, passing the limit was not always enough
ERp5 inh: blocks human ERp5 reductase activity on insulin; Q15084; inhibition, % at 9.99 µM; 350,000 compounds, 0.05% hits; ERp5 insulin aggregation, absorbance 650 nm, 90 min;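 active means mean replicate inhibition above about 25%, with every replicate also reaching it, limit read from the data, passing the limit was not always enough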
PDI inh: blocks human protein disulfide isomerase activity; P07237; PDI insulin aggregation turbidity, A650, 90 min; inhibition, % at 10 µM; 350,000 compounds, 0.052% hits; AID 588391;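 active means mean inhibition across replicates of 30% or more, whatever share of single replicates reach that level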
Target sequence (P07237 whole entry, looked up): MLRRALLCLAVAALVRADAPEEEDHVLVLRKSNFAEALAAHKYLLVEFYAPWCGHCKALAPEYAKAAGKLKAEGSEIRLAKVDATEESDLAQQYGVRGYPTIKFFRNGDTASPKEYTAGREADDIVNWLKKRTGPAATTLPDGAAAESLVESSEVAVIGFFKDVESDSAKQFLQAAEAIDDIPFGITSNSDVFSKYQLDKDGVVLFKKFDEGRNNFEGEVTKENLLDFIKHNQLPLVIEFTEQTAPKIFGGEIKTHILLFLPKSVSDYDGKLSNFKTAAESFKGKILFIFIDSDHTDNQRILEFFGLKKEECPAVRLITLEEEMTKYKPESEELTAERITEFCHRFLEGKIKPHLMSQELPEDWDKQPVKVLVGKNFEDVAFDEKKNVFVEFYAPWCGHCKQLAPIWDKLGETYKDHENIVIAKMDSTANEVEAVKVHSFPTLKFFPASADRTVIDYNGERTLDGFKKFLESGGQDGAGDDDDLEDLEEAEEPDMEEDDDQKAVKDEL
* = called active by the depositor; x = no result shown. Shown is part of a subset that was picked to be rich in hits.

SMILES	ARNT-TACC3 inh	ALR inh	CendR NRP1 mod	PglD inh	ERp5 inh	PDI inh
Cc1cc2cc3c(cc2nc1SCC(=O)Nc1nc(C)c(C)s1)OCO3	0	97*	-63	0	x	-5
C[C@H]1CCCCO[C@@H](CN(C)S(=O)(=O)c2ccccc2)[C@@H](C)CN([C@@H](C)CO)C(=O)c2cc(NS(C)(=O)=O)ccc2O1	-4	x	x	0	4	x
COc1ccc(CN2C(=O)C(C)Nc3ncnc(N4CCOCC4)c32)cc1 (stereo unspecified)	1	-1	-10	-3	4	1
C[C@H](CO)N1C[C@H](C)[C@H](CN(C)C(=O)CN(C)C)Oc2cc(C#Cc3cccnc3)ccc2S1(=O)=O	2	x	x	-8	-2	x
CCn1c(/C=C/c2ccc(O)cc2)nc2ccccc2c1=O	11	98*	3	15	1	-1
C[C@H]1CN([C@@H](C)CO)C(=O)c2cccc(NC(=O)C3CCOCC3)c2O[C@@H]1CN(C)S(=O)(=O)c1cn(C)cn1	-10	x	x	-2	-6	x
O=C(CCc1ccc(S(=O)(=O)N2CCOCC2)cc1)N/N=C/c1ccc(F)cc1F	0	5	10	2	3	-8
CC(C)(C)NC(=O)C(c1ccc(O)cc1)N(C(=O)CCC(=O)Nc1nccs1)c1cccc(F)c1 (stereo unspecified)	-55	-11	9	x	10	-9
S=c1[nH]nc(-c2ccc(Cl)cc2)n1/N=C/C=C/c1ccco1	32	99*	-20	-2	3	-9
CCN(CC)c1ccc(NC(=O)c2ccco2)c(C)c1	5	99*	-1	x	x	1
COc1ccc(NC(=O)CSc2ccc3c(c2)OCCO3)cc1	-6	98*	5	-1	7	1
CCN(CC)CCn1c2c(c(SCC(=O)Nc3nc4ccccc4s3)nc1=O)CCC2	-5	98*	-4	-1	2	-6
COc1ccccc1CNC(=O)C[C@H]1CC[C@@H]2[C@H](COC[C@H](O)CN2C(=O)Nc2ccc(Cl)cc2)O1	-6	x	x	1	0	x
O=C(Nc1ccc(F)cc1)Nc1ccc2c(c1)[C@@H]1C[C@@H](CC(=O)N3CCOCC3)O[C@H](CO)[C@@H]1O2	-7	x	x	1	-3	x
O=C(C[C@H]1C[C@H]2c3cc(NS(=O)(=O)c4ccc(F)cc4)ccc3O[C@H]2[C@H](CO)O1)N1CCc2ccccc2C1	43	x	x	-2	-5	x
CCCNC(=O)C(=O)N/N=C/c1cccs1	-21	-3	-17	-6	-6	7
CO[C@@H]1CN(C)C(=O)c2cc(NC(=O)C3CC3)ccc2OC[C@H](C)N(Cc2ccc(F)cc2)C[C@H]1C	-8	x	x	3	3	x
COCC#Cc1ccc2c(c1)O[C@H](CN(C)C)[C@@H](C)CN([C@@H](C)CO)S2(=O)=O	-9	x	x	2	-11	x
C[C@H]1CN([C@@H](C)CO)C(=O)Cc2cc(NC(=O)Cc3ccccc3)ccc2O[C@@H]1CN(C)CC1CC1	1	x	x	-1	9	x
C=CCn1c(SCC(=O)NC2CCCC2)nnc1-c1cccnc1	x	3	12	-1	2	0
Nc1cc(C(=O)O)ccc1Nc1ccc(F)c(F)c1	0	97*	-4	1	x	-4
C[C@@H]1CCCCO[C@H](CN(C)CC2CCCCC2)[C@H](C)CN([C@@H](C)CO)C(=O)c2cc(NC(=O)Nc3ccc(C(F)(F)F)cc3)ccc2O1	2	x	x	1	-5	x
O=C(O)C1OC1(c1ccccc1Cl)c1ccccc1Cl (stereo unspecified)	-6	x	24*	x	-8	1
Nc1nc2ccc(O)cc2s1	-21	99*	-8	x	x	11
Cc1noc(C)c1NC(=O)N(C)C[C@@H]1Oc2ccc(NC(=O)Nc3cccc4ccccc34)cc2CC(=O)N([C@H](C)CO)C[C@H]1C	x	x	x	1	1	x
SMILES	ARNT-TACC3 inh	ALR inh	CendR NRP1 mod	PglD inh	ERp5 inh	PDI inh
Cc1cc(Cc2cc(C)c(N)cc2C)c(C)cc1N	3	97*	-3	4	0	-4
O=C(CSc1ccc2nnc(-c3ccccn3)n2n1)Nc1ccccc1	47*	-8	0	-4	-1	1
COC(=O)/C(=N/Nc1ccccc1)N1CCCc2ccccc21	12	x	-3	10	4	-3
COCC#Cc1ccc([C@H]2[C@@H](CO)N3C(=O)CN(C(=O)C4CCOCC4)C[C@H]23)cc1	x	x	x	x	0	x
Cc1c(Cc2ccccc2)c(=O)oc2cc(OC(=O)c3ccccc3)ccc12	4	x	-2	5	x	-4
Cc1cc(Nc2ccccc2)n(-c2ccc(C(=O)O)cc2)n1	0	99*	-16	x	6	-12
Cc1ccccc1CC(=O)Nc1ccc2c(c1)c(=O)n(C)n2-c1cccs1	x	x	27*	-4	6	8
O=C(O)/C(CC(=O)c1ccc(Cl)cc1)=N/Nc1ccc([N+](=O)[O-])cc1[N+](=O)[O-]	23	98*	-19	1	3	-7
COc1cc(/C=N/Nc2ccccn2)ccc1O	41	97*	-7	x	4	-4
CO[C@H]1CN(C)C(=O)c2ccc(NS(=O)(=O)c3ccc(Cl)cc3)cc2OC[C@H](C)N(C(=O)NC(C)C)C[C@@H]1C	-10	x	x	3	-1	x
CCn1c(/C=C/c2ccccc2C)nc2ccccc2c1=O	12	2	-3	0	-6	0
Oc1ccc(Oc2ncc(Cl)cc2Cl)cc1	-8	99*	-18	1	x	-5
Cc1ccsc1CN(C(=O)c1ccccc1)C1CCS(=O)(=O)C1 (stereo unspecified)	-1	4	22*	-1	-1	-9
O=C(C[C@@H]1C[C@H]2c3cc(NC(=O)CC4CC4)ccc3O[C@H]2[C@@H](CO)O1)NCC1CC1	1	x	x	-1	0	x
O=C(C[C@H]1C=C[C@H](NC(=O)C2CCC2)[C@@H](CO)O1)NCC1CC1	x	x	x	3	1	x
CN1[C@@H]2Cn3c(cccc3=O)[C@H]1[C@@H](C(=O)NCC1CCCCC1)[C@@H]2CO	1	x	x	0	-3	x
NCCCNC(=O)c1ccc(/C=N/O)nc1	78*	2	11	-2	-9	-3
C[C@@H]1CN([C@H](C)CO)C(=O)c2cccc(NC(=O)Nc3ccc4c(c3)OCO4)c2O[C@H]1CN(C)Cc1ccc(Oc2ccccc2)cc1	-3	x	x	8	32*	x
C[C@H](CO)N1C[C@H](C)[C@H](CN(C)CC2CCCCC2)Oc2c(NC(=O)C3CC3)cccc2C1=O	5	x	x	-4	2	x
Nc1nnc(N2CCCCC2)s1	3	91*	-9	0	x	-1
CCOc1ccc(NC(=O)CN2CCN(CC(=O)Nc3ccc(Cl)c(C(F)(F)F)c3)CC2)cc1	5	0	21*	6	-1	3
Cc1cc(NC(=O)CSc2c(C)[nH]c3ccccc23)no1	4	95*	4	-1	3	x
